Measured values as given in PubChem BioAssay AID1159580 (chemical genetic matrix, 2015).
Screen size: about 5,500 compounds; about 2,000 (36%) were called active. Inconclusive results (about 18%) are left out. Rule as the data show it: active = normalized growth mostly below about 0.91 (no sharp cut-off); inconclusive = no clear call, values can overlap the other calls; inactive = mostly above about 0.92. Some of the results follow.

Assay: chemical genetic growth profiling, strain panel (AID 1159580);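 also: tested at 20 µM; growth read once vehicle control cultures reached saturation at 30 °C; 1 = growth at the plate median or of vehicle wells; lower values mean less growth of the strain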
Conditions: growth OD

Measured: normalized growth

CC1=NCCc2c1[nH]c1cc(O)ccc21
inactive: S. cerevisiae deletion strains, locus YJR075W, strain HOC1, active compounds read low 0.988 | S. cerevisiae deletion strains, locus YKL009W, strain mrt4, active compounds read low 0.951 | S. cerevisiae deletion strains, locus YKL068W, active compounds read low 0.993 | S. cerevisiae deletion strains, locus YKL085W, strain MDH1 (second series), active compounds read low 0.988 | S. cerevisiae deletion strains, locus YKL085W, strain MDH1, active compounds read low 0.988 | S. cerevisiae deletion strains, locus YKL160W, strain elf1, active compounds read low 0.955 | S. cerevisiae deletion strains, locus YKL190W, strain CNB1, active compounds read low 0.999 | S. cerevisiae deletion strains, locus YKR001C, strain vps1, active compounds read low 0.993 | S. cerevisiae deletion strains, locus YKR026C, strain gcn3, active compounds read low 0.989 | S. cerevisiae deletion strains, locus YKR091W, strain srl3, active compounds read low 0.988 | S. cerevisiae deletion strains, locus YLL001W, strain dnm1, active compounds read low 0.984 | S. cerevisiae deletion strains, locus YLL026W, active compounds read low 0.992 | S. cerevisiae deletion strains, locus YLL041C, strain sdh2, active compounds read low 0.97 | S. cerevisiae deletion strains, locus YLR027C, strain aat2, active compounds read low 0.985 | S. cerevisiae deletion strains, locus YLR039C, strain RIC1, active compounds read low 0.993 | S. cerevisiae deletion strains, locus YLR058C, strain SHM2, active compounds read low 0.971 | S. cerevisiae deletion strains, locus YLR102C, strain apc9, active compounds read low 0.993 | S. cerevisiae deletion strains, locus YLR113W, strain HOG1, active compounds read low 1 | S. cerevisiae deletion strains, locus YLR221C, strain rsa3, active compounds read low 1.03 | S. cerevisiae deletion strains, locus YLR258W, strain gsy2, active compounds read low 0.967 | S. cerevisiae deletion strains, locus YLR262C, strain YPT6 (second series), active compounds read low 0.989 | S. cerevisiae deletion strains, locus YLR262C, strain YPT6, active compounds read low 0.95 | S. cerevisiae deletion strains, locus YLR268W, strain sec22, active compounds read low 1.05 | S. cerevisiae deletion strains, locus YLR320W, strain mms22, active compounds read low 1.03 | S. cerevisiae deletion strains, locus YLR330W, strain CHS5, active compounds read low 0.996 | S. cerevisiae deletion strains, locus YLR342W, strain FKS1 (second series), active compounds read low 0.996 | S. cerevisiae deletion strains, locus YLR342W, strain FKS1, active compounds read low 0.992 | S. cerevisiae deletion strains, locus YLR357W, strain rsc2, active compounds read low 0.973 | S. cerevisiae deletion strains, locus YLR370C, strain arc18, active compounds read low 0.973 | S. cerevisiae deletion strains, locus YLR371W, strain rom2, active compounds read low 0.978 | S. cerevisiae deletion strains, locus YLR384C, strain iki3, active compounds read low 0.994 | S. cerevisiae deletion strains, locus YLR418C, strain cdc73, active compounds read low 0.995 | S. cerevisiae deletion strains, locus YML016C, strain PPZ1, active compounds read low 0.997 | S. cerevisiae deletion strains, locus YML032C, strain rad52, active compounds read low 0.995 | S. cerevisiae deletion strains, locus YML120C, strain ndi1, active compounds read low 0.962 | S. cerevisiae deletion strains, locus YML124C, strain tub3, active compounds read low 0.988 | S. cerevisiae deletion strains, locus YMR058W, strain fet3, active compounds read low 0.994 | S. cerevisiae deletion strains, locus YMR078C, strain ctf18, active compounds read low 0.979 | S. cerevisiae deletion strains, locus YMR125W, strain sto1, active compounds read low 0.928 | S. cerevisiae deletion strains, locus YMR129W, active compounds read low 0.986 | S. cerevisiae deletion strains, locus YMR205C, strain PFK2, active compounds read low 0.95 | S. cerevisiae deletion strains, locus YMR223W, strain ubp8, active compounds read low 0.961 | S. cerevisiae deletion strains, locus YMR231W, strain pep5, active compounds read low 0.991 | S. cerevisiae deletion strains, locus YMR263W, strain SAP30, active compounds read low 0.99 | S. cerevisiae deletion strains, locus YMR307W, strain GAS1, active compounds read low 0.987 | S. cerevisiae deletion strains, locus YNL067W, strain RPL9B, active compounds read low 1.02 | S. cerevisiae deletion strains, locus YNL071W, strain lat1, active compounds read low 0.981 | S. cerevisiae deletion strains, locus YNL128W, strain TEP1, active compounds read low 0.97 | S. cerevisiae deletion strains, locus YNL153C, strain GIM3, active compounds read low 1 | S. cerevisiae deletion strains, locus YNL183C, strain NPR1, active compounds read low 0.928 | S. cerevisiae deletion strains, locus YNL209W, strain ssb2, active compounds read low 0.988 | S. cerevisiae deletion strains, locus YNL233W, strain BNI4, active compounds read low 1 | S. cerevisiae deletion strains, locus YNL248C, strain rpa49, active compounds read low 0.926 | S. cerevisiae deletion strains, locus YNL250W, strain rad50, active compounds read low 0.981 | S. cerevisiae deletion strains, locus YNL271C, strain bni1, active compounds read low 1 | S. cerevisiae deletion strains, locus YNL298W, strain CLA4, active compounds read low 0.985 | S. cerevisiae deletion strains, locus YNL307C, strain MCK1, active compounds read low 0.988 | S. cerevisiae deletion strains, locus YNL322C, strain KRE1 (second series), active compounds read low 0.981 | S. cerevisiae deletion strains, locus YNL322C, strain KRE1, active compounds read low 0.992 | S. cerevisiae deletion strains, locus YNR049C, strain mso1, active compounds read low 0.97 | S. cerevisiae deletion strains, locus YNR052C, strain pop2, active compounds read low 0.995 | S. cerevisiae deletion strains, locus YOL006C, strain TOP1, active compounds read low 1.04 | S. cerevisiae deletion strains, locus YOL012C, strain htz1 1.3 | S. cerevisiae deletion strains, locus YOL147C, strain pex11, active compounds read low 0.998 | S. cerevisiae deletion strains, locus YOR001W, strain rrp6, active compounds read low 1.01 | S. cerevisiae deletion strains, locus YOR061W, strain CKA2, active compounds read low 0.978 | S. cerevisiae deletion strains, locus YOR069W, strain VPS5, active compounds read low 0.973 | S. cerevisiae deletion strains, locus YOR070C, strain gyp1, active compounds read low 1.01 | S. cerevisiae deletion strains, locus YOR080W, strain dia2, active compounds read low 1.01 | S. cerevisiae deletion strains, locus YOR083W, strain WHI5, active compounds read low 0.954 | S. cerevisiae deletion strains, locus YOR106W, strain vam3, active compounds read low 0.93 | S. cerevisiae deletion strains, locus YOR136W, strain idh2, active compounds read low 0.985 | S. cerevisiae deletion strains, locus YOR144C, strain elg1, active compounds read low 0.994 | S. cerevisiae deletion strains, locus YOR184W, strain ser1, active compounds read low 0.969 | S. cerevisiae deletion strains, locus YOR231W, strain MKK1, active compounds read low 0.985 | S. cerevisiae deletion strains, locus YOR265W, strain rbl2, active compounds read low 0.976 | S. cerevisiae deletion strains, locus YOR270C, strain vph1, active compounds read low 1.02 | S. cerevisiae deletion strains, locus YOR290C, strain snf2, active compounds read low 0.911 | S. cerevisiae deletion strains, locus YOR316C, strain cot1, active compounds read low 0.992 | S. cerevisiae deletion strains, locus YPL051W, strain arl3, active compounds read low 1.01 | S. cerevisiae deletion strains, locus YPL055C, strain LGE1, active compounds read low 0.956 | S. cerevisiae deletion strains, locus YPL078C, strain atp4, active compounds read low 0.928 | S. cerevisiae deletion strains, locus YPL106C, strain sse1, active compounds read low 0.943 | S. cerevisiae deletion strains, locus YPL240C, strain hsp82, active compounds read low 0.992 | S. cerevisiae deletion strains, locus YPL241C, strain CIN2, active compounds read low 0.996 | S. cerevisiae deletion strains, locus YPL256C, strain CLN2, active compounds read low 0.991 | S. cerevisiae deletion strains, locus YPR119W, strain clb2, active compounds read low 0.989 | S. cerevisiae deletion strains, locus YPR141C, strain kar3, active compounds read low 0.981 | S. cerevisiae deletion strains, locus YPR163C, strain tif3, active compounds read low 1 | S. cerevisiae deletion strains, locus YPR167C, strain met16, active compounds read low 0.998 | S. cerevisiae deletion strains, strain wtn01, active compounds read low 0.992 | S. cerevisiae strains, strain wild type, active compounds read low 0.988
